Screening data deposited in PubChem BioAssay by National Center for Advancing Translational Sciences (NCATS).
DT40 TDP1 no CPT: qHTS for Inhibitors of human tyrosyl-DNA phosphodiesterase 1 (TDP1): qHTS in cells in absence of CPT; DT40 Tdp1-/- hTDP1 cells, no CPT, ATP luminescence, 48 h; Potency, µM (titrated, usually from 46.2 µM), most hits filed as inhibitors; hit rate 15% among 420,000; also: nearly all actives have a fitted effect of over 55% in size
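DT40 Tdp1-/-;hTDP1 cells, no CPT (DMSO vehicle only), 400 cells/well; compounds pin-transferred; ≥48 hr, 37 °C; CellTiter-Glo 30 min RT dark, luminescence read.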
TDP1 inh: inhibitors of human tyrosyl-DNA phosphodiesterase TDP1; Q9NUW8; recombinant TDP1, AlphaScreen DNA substrate cleavage; Potency, µM (highest dose often 130 µM), usual class: inhibitors; hit rate 0.28% among 350,000; AID 485290; also: nearly all actives have a fitted effect of over 40% in size
Target sequence (Q9NUW8 whole entry, looked up): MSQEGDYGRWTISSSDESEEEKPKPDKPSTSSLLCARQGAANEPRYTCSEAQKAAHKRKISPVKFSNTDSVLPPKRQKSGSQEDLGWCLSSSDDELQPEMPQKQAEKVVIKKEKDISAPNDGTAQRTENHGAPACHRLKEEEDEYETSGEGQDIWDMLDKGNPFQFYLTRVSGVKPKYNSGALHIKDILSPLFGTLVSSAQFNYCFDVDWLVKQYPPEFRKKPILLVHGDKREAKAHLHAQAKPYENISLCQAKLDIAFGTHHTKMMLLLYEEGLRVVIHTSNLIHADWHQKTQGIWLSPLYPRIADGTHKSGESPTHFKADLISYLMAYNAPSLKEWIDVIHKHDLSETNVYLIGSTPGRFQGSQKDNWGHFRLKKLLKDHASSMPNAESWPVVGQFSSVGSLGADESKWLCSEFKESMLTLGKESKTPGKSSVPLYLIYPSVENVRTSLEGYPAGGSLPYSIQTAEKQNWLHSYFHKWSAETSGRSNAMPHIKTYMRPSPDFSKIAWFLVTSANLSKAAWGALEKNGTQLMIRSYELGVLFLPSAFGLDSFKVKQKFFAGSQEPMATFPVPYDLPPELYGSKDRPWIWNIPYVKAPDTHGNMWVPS
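AlphaScreen read-out: signal falls as enzyme removes the 3' tyrosine-FITC from a 5'-biotinylated DNA oligo (15 nM, 5 min, RT). Enzyme was E. coli-made recombinant Tdp1 at 1 nM, exposed to compound for 15 min beforehand; beads 10 ug/ml, 10 min.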
TDP1 cell CPT: DT40-hTDP1 cell growth loss with CPT. chicken DT40 Tdp1-/-;hTDP1 cells + 20 nM CPT, ATP luminescence, 48 h. Potency, µM (highest dose often 46.2 µM), usual class: inhibitors. hit rate 12% among 420,000; also: nearly all actives have a fitted effect of over 55% in size
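Chicken DT40 Tdp1-/- cells stably complemented with human TDP1 were seeded at 400 cells/well in medium containing 20 nM camptothecin, exposed to pin-transferred compounds, and grown at 37 °C for at least 48 hr. Viability was read as ATP luminescence.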
ClpP mod: qHTS Assay for Activators of ClpP. Potency, µM (titrated, usually from 57.5 µM). purified B. subtilis ClpP, FRET peptide cleavage, 20 min. hit rate 1.9% among 340,000. AID 651965, 2013; active = well fitted falling curve with a large enough effect; inconclusive = small, poorly fitted or top-dose-only effect; inactive = no such curve, though single readings can be large or run the other way; also: the source files actives as falling curves though it sought activators and does not explain the sign; nearly all actives have a fitted effect of over 65% in size
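FRET quenching reversal measured ClpP activation: 10 microg/mL B. subtilis ClpP at pH 8 with the FRET-FV decapeptide, read at 430 nm after 320 nm excitation. The 20-min minus 0-min signal was scaled between DMSO/no-enzyme wells and ADEP (5.8 microM final).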
Of the large screens only hits and unclear results are named; the others gave an inactive call; ! = a repeat was not active. The list is not random: actives were taken first. Their share in the collection is about 17%. Unless noted, calls follow the shape of the dose curve; as a rule, active = well fitted curve in the direction sought with a large enough effect; inconclusive = small, poorly fitted or top-dose-only effect, or another doubt; inactive = no such curve, though single readings can be large; an effect the other way counts as inactive or inconclusive.

CCOc1cccc(-c2c(C(=O)N/N=C(\C)c3ccccn3)nnn2-c2nonc2N)c1	DT40 TDP1 no CPT 1.6µM, TDP1 cell CPT 2.3µM
CCC(NC(=O)c1cc(COc2ccc(C)nc2)on1)c1ccc(C)cc1 (stereo not drawn)	DT40 TDP1 no CPT inconclusive, TDP1 cell CPT 16µM
Cc1ccc(S(=O)(=O)N2CCN(C(=O)COC(=O)C3CCC3)CC2)c(C)c1	ClpP mod 25.1µM
O=C(Nc1ccc(-c2csc(-c3ccccc3)n2)cc1)c1ccccc1	DT40 TDP1 no CPT inconclusive, TDP1 cell CPT inconclusive
Cc1cc(C(=O)C(C)OC(=O)c2ccc(NC(=O)CC#N)cc2)c(C)n1-c1ccccc1 (stereo not drawn)	DT40 TDP1 no CPT 18µM, TDP1 cell CPT inconclusive (no result: TDP1 inh, ClpP mod)
COCc1cc(=O)[nH]c(Nc2nc3ccccc3o2)n1	DT40 TDP1 no CPT 8.9µM, TDP1 cell CPT 10µM
CN1CCN(Cc2cccc3ncccc23)CC1CCO (stereo not drawn)	none (no result: ClpP mod)
Cc1ccc(/C=C/C(=O)c2nc3ccccc3[nH]2)cc1	DT40 TDP1 no CPT 16µM, TDP1 cell CPT 21µM
O=c1cc(CN2CC(O)Cc3ccc4ccccc4c32)nc2sccn12 (stereo not drawn)	DT40 TDP1 no CPT inconclusive, TDP1 cell CPT inconclusive (no result: ClpP mod)
Cc1sc2ncnc(Sc3nnnn3-c3ccccc3)c2c1C	DT40 TDP1 no CPT 7.08µM, TDP1 cell CPT 5.8µM, ClpP mod 31.6µM!
O=C(O)/C=C/c1ccc2ccccc2c1	none (no result: TDP1 inh)
Cn1c(SCCOc2ccccc2F)nc2ccccc2c1=O	DT40 TDP1 no CPT 16µM, TDP1 cell CPT 18µM
CC1CCN(C(=O)c2[nH]cnc2C(=O)N[C@@H](CCCCNC(=O)OC(C)(C)C)C(=O)OC(C)(C)C)CC1	DT40 TDP1 no CPT inconclusive, TDP1 cell CPT inconclusive
Cc1oc(C(C)(C)C)cc1C(=O)NCc1ccc2c(c1)OCO2	DT40 TDP1 no CPT inconclusive (no result: ClpP mod)
Nc1ccc(C(=O)OCC(=O)N2CCc3ccccc3C2)cc1[N+](=O)[O-]	DT40 TDP1 no CPT inconclusive
O=C(c1ccco1)N1CCN(C(=O)c2ccc(-c3cccc(C(F)(F)F)c3)o2)CC1	DT40 TDP1 no CPT 21µM, TDP1 cell CPT inconclusive (no result: TDP1 inh, ClpP mod)
CCOC(=O)CSc1nc2c(sc3ccccc32)c(=O)n1Cc1ccc(C)cc1	DT40 TDP1 no CPT inconclusive, TDP1 cell CPT 20.6µM
O=[N+]([O-])c1ccc(N2CCN(c3cccc(Cl)c3)CC2)cn1	DT40 TDP1 no CPT inconclusive, TDP1 cell CPT inconclusive (no result: ClpP mod)
Cc1ccc(-c2cc3nc(NCCc4ccncc4)n(C)c(=O)c3s2)cc1	DT40 TDP1 no CPT inconclusive, TDP1 cell CPT 23µM (no result: TDP1 inh)
CCCNC(=O)c1ccc(-c2nc(CS(=O)(=O)c3ccc(C)cc3)c(C)o2)cc1	DT40 TDP1 no CPT inconclusive, TDP1 cell CPT inconclusive
CCC1C(c2ccccc2)N(C)C(c2ccccc2)CC1(O)c1ccccc1 (stereo not drawn)	DT40 TDP1 no CPT 23µM, TDP1 cell CPT inconclusive (no result: ClpP mod)
C[C@H]1CCCCO[C@@H](CN(C)S(=O)(=O)c2ccc(F)cc2)[C@@H](C)CN([C@@H](C)CO)C(=O)c2cc(NC(=O)Nc3ccc4c(c3)OCO4)ccc2O1	DT40 TDP1 no CPT 9.2µM, TDP1 cell CPT 18µM (no result: TDP1 inh)
COc1cccc2c1cc1c(=O)n(CC(=O)NCCCN3CCCCC3)nc(C)n12	none
Cc1nc(N2CCOCC2)c2c(C)c(C(=O)Nc3ccccc3Cl)sc2n1	DT40 TDP1 no CPT inconclusive (no result: ClpP mod)
CC(C)(C)n1ncc(Oc2ccccc2[N+](=O)[O-])c(Cl)c1=O	DT40 TDP1 no CPT 23µM, TDP1 cell CPT inconclusive
CCn1nc(NC(=O)c2ccccn2)c2cc3cccc(C)c3nc21	DT40 TDP1 no CPT 18µM, TDP1 cell CPT inconclusive, ClpP mod 32µM
COc1ccc(CSc2nc3ccccc3c(=O)[nH]2)cc1F	DT40 TDP1 no CPT inconclusive, TDP1 cell CPT inconclusive
CCc1ccc(OCC(=O)Nc2ccc3c(c2)c2ccccc2n3CC)cc1	TDP1 cell CPT inconclusive
COc1ccc(S(=O)(=O)N(CCc2ccccc2)CC(=O)Nc2cc(C)ccc2C)cc1	DT40 TDP1 no CPT 21µM, TDP1 cell CPT 18µM
O=C(CN1CCN(c2ccc(F)cc2)CC1)Nc1nccs1	none (no result: TDP1 inh, ClpP mod)
COc1ccc(C2/C=C\CN(C(=O)C3CC3)C(Cc3ccccc3)C(=O)N2Cc2ccc(F)cc2)cc1 (stereo not drawn)	none (no result: DT40 TDP1 no CPT, TDP1 cell CPT, ClpP mod)
COc1cc2c(c(Br)c1N)-c1cc(Br)c(N)cc1C2=O	none (no result: TDP1 inh)
COc1cc(C2CC(=O)Oc3cc(C)c(Br)c(C)c32)cc(OC)c1OC (stereo not drawn)	DT40 TDP1 no CPT inconclusive, TDP1 cell CPT 20.6µM
COC(=O)C(C)(C(=O)OC)c1ccc([N+](=O)[O-])cn1	none
Cc1cc(C)n(-c2cc(C(=O)O)cc(C(=O)O)c2)n1	none
COc1ccc(NC(=O)CC2C(=O)N(c3ccc(F)cc3)C(=O)N2Cc2cccnc2)cc1 (stereo not drawn)	TDP1 cell CPT inconclusive
Nc1nc2c(ncn2C2OC(COC(=O)c3ccccc3)C(OC(=O)c3ccccc3)C2OC(=O)c2ccccc2)c(=O)[nH]1 (stereo not drawn)	DT40 TDP1 no CPT 21µM, TDP1 cell CPT inconclusive (no result: ClpP mod)
CCCCC1(CO)C(=O)N(c2ccccc2)N(c2ccccc2)C1=O	DT40 TDP1 no CPT inconclusive, TDP1 cell CPT inconclusive (no result: ClpP mod)
COCc1ccc(CN2CCOc3ccc(C4=Cc5ccccc5C4)cc3C2)o1	none (no result: TDP1 inh, ClpP mod)
CCC(=O)Nc1cccc(NC(=S)NC(=O)c2ccc(Cl)cc2)c1	DT40 TDP1 no CPT 15µM, TDP1 cell CPT 18µM
COc1ccccc1C(=O)NC(=O)Nc1ccc(-c2cc(C(F)(F)F)nn2-c2ccccc2)cc1	DT40 TDP1 no CPT 4.6µM, TDP1 cell CPT 5.8µM
CCC(c1nnnn1C(C)(C)CC)N(CCCN1CCOCC1)Cc1cc2cccc(C)c2[nH]c1=O (stereo not drawn)	DT40 TDP1 no CPT inconclusive, TDP1 cell CPT 14µM, ClpP mod inconclusive
CN1CCC(=C2c3ccccc3Sc3ccccc32)CC1	DT40 TDP1 no CPT 18µM, TDP1 cell CPT 7.3µM
Cc1nc(NC(=O)CCN2C(=O)C3CC=CCC3C2=O)sc1C (stereo not drawn)	none
N#C/C(=C/c1ccc(F)cc1)c1nnc(NC(=O)c2ccccc2)s1	TDP1 cell CPT inconclusive (no result: TDP1 inh)
COc1ccc(N2CCN(C(=O)CCCC(=O)c3ccccc3)CC2)cc1	DT40 TDP1 no CPT inconclusive, TDP1 cell CPT 21µM (no result: TDP1 inh)
COc1ccc(C(=O)C[n+]2ccc3c(c2)nnn3-c2ccccc2)cc1	DT40 TDP1 no CPT inconclusive
COc1ccccc1NC(=O)c1cc2c(-c3ccccc3)nn(-c3ccccc3)c2s1	none (no result: DT40 TDP1 no CPT, TDP1 cell CPT)
COc1ccc(S(=O)(=O)N2CCN(CC(=O)Nc3sccc3C(N)=O)CC2)cc1OC	DT40 TDP1 no CPT 23µM, TDP1 cell CPT inconclusive
